Measurements published in PubChem BioAssay (EPA / NIEHS).
Activity calls are given as the source filed them. The calls were made as follows: active = hit-call score of the fitted dose curve at least 0.9, where 1 is the maximum; inactive = score below 0.9.

tested on: not listed separately; assay: ATG_NRF2_ARE_CIS: Attagene CIS-FACTORIAL HepG2 Assay for human Nuclear Factor Erythroid 2 Related Factor 2 (NFR2) response to Antioxidant Response Elements (ARE) (AID 2282992); conditions: HepG2 Attagene ARE/NRF2 reporter, transcription factor activity; actives raise or lower the signal;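 as to AC50: reporter mRNA level measured by RT-PCR and capillary electrophoresis fluorescence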
How it was run: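 Using transiently transfected HepG2 cells exposed for 24 h, reporter mRNA levels were determined by RT-PCR with fluorescent primer extension and capillary electrophoresis, analysed for gain or loss of signal against DMSO.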

outcome, inactive:
CNC(=C[N+](=O)[O-])NCCSCc1csc(CN(C)C)n1
CCCC(=O)OC/C=C(\C)CCC=C(C)C
CCCCCCC(O)CCCCCCCCCCC(=O)OC (stereo unspecified)
COC(=O)c1ccccc1
O=C(O)/C=C/C(=O)O
O=S(=O)(O)c1cccc2ccccc12
C/C=C(\C)C(=O)OCC/C=C\CC
C=CCOCC(CC)(CO)COCC=C
CCO[Si](CCCN)(OCC)OCC
O=[N+]([O-])c1ccccc1C(F)(F)F
CCC(=O)OCc1ccc(OC)cc1
CCc1cc(C(N)=S)ccn1
CCC(C)=NO
CCCCCC1CCCC(=O)O1 (stereo unspecified)
Cc1cc(-n2nc3ccc(Cl)cc3n2)c(O)c(C(C)(C)C)c1
O=C(OCc1ccccc1)c1ccccc1
c1ccc(CNc2ncnc3nc[nH]c23)cc1
CC(=O)Nc1c(I)c(NC(C)=O)c(I)c(C(=O)O)c1I
Oc1ccc(Oc2ccccc2)cc1
CC(=O)CCc1ccccc1

AC50, active:
O=C1CCCCCCCCCCCCCC1 32.6 µM
CC/C=C\CC/C=C/C(OCC)OCC 26.2 µM
CN1CCCC1 26.2 µM
C=C1CC[C@H]2C[C@@H]1C2(C)C 21.9 µM
COC(=O)[C@]1(C)CCC[C@@]2(C)[C@H]1CC=C1C=C(C(C)C)CC[C@@H]12 32.2 µM
Oc1cccc2ccccc12 4.38 µM
CN(C)c1ccc(C(c2ccccc2)c2ccc(N(C)C)cc2)cc1 68.1 µM
c1ccc2c(c1)Oc1ccccc1S2 146 µM

tested on: not listed separately; assay: ATG_Oct_MLP_CIS: Attagene CIS-FACTORIAL HepG2 Assay for human Octamer-Binding Transcription Factor (Oct) (AID 2282993); conditions: HepG2 Attagene cis-factorial Oct reporter, mRNA; actives raise or lower the signal
How it was run: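 After 24 h compound exposure, transfected HepG2 cells were lysed for total RNA; reporter-specific cDNA was PCR-amplified, fluorescently labelled and sized by capillary electrophoresis. Bidirectional curve fitting used DMSO as baseline.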

outcome, inactive:
CNC(=C[N+](=O)[O-])NCCSCc1csc(CN(C)C)n1
O=C1CCCCCCCCCCCCCC1
CCCC(=O)OC/C=C(\C)CCC=C(C)C
CCCCCCC(O)CCCCCCCCCCC(=O)OC (stereo unspecified)
COC(=O)c1ccccc1
O=C(O)/C=C/C(=O)O
O=S(=O)(O)c1cccc2ccccc12
C/C=C(\C)C(=O)OCC/C=C\CC
CC/C=C\CC/C=C/C(OCC)OCC
C=CCOCC(CC)(CO)COCC=C
CN1CCCC1
CCO[Si](CCCN)(OCC)OCC
CCCCCCC1CCC(=O)O1 (stereo unspecified)
O=[N+]([O-])c1ccccc1C(F)(F)F
CCC(=O)OCc1ccc(OC)cc1
CCc1cc(C(N)=S)ccn1
CCC(C)=NO
COc1cccc(OC)c1C(=O)O
C=C1CC[C@H]2C[C@@H]1C2(C)C
CCCCCC1CCCC(=O)O1 (stereo unspecified)
COC(=O)[C@]1(C)CCC[C@@]2(C)[C@H]1CC=C1C=C(C(C)C)CC[C@@H]12
Cc1cc2nc3c(=O)[nH]c(=O)nc-3n(C[C@H](O)[C@H](O)[C@H](O)CO)c2cc1C
Cc1cc(-n2nc3ccc(Cl)cc3n2)c(O)c(C(C)(C)C)c1
O=C(OCc1ccccc1)c1ccccc1
CCCCCCC1CCCC(=O)O1 (stereo unspecified)
c1ccc(CNc2ncnc3nc[nH]c23)cc1
NC(=O)c1ccc(N)cc1
CC(=O)Nc1c(I)c(NC(C)=O)c(I)c(C(=O)O)c1I
CC(C)=CCOC(=O)c1ccccc1
CC(C)(C)NC(=O)[C@@H]1CN(Cc2cccnc2)CCN1C[C@@H](O)C[C@@H](Cc1ccccc1)C(=O)N[C@H]1c2ccccc2C[C@H]1O
Oc1cccc2ccccc12
C=CN1CCCCCC1=O
Oc1ccc(Oc2ccccc2)cc1
CC(=O)CCc1ccccc1
CNC[C@H](O)[C@@H](O)[C@H](O)[C@H](O)CO
CN(C)c1ccc(C(c2ccccc2)c2ccc(N(C)C)cc2)cc1
c1ccc2c(c1)Oc1ccccc1S2
CCCCCC[C@@H](O)C/C=C\CCCCCCCC(=O)O
CC[N+](CC)(CC(=O)Nc1c(C)cccc1C)Cc1ccccc1 (tested in a mixture with another compound)

molecular target: Cellular tumor antigen p53 (Homo sapiens) (UniProt P04637); assay: ATG_p53_CIS: Attagene CIS-FACTORIAL HepG2 Assay for human p53 Transcription Factor (AID 2282994); conditions: HepG2 p53 cis-element reporter, Attagene mRNA; actives raise or lower the signal
Sequence (P04637 whole entry, looked up, the tested form may be a part): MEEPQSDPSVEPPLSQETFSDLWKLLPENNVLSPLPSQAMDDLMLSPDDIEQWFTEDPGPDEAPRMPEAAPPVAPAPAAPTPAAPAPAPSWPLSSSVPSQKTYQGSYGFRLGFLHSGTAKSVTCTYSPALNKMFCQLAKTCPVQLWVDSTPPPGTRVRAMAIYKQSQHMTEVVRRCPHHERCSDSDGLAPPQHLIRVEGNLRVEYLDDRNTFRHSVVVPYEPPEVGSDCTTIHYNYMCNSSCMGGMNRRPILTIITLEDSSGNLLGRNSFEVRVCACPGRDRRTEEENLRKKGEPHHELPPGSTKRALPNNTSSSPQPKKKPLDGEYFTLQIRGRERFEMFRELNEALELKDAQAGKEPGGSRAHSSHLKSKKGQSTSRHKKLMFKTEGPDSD
How it was run: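 In HepG2 cells, reporter transcription units under cis-regulatory promoters were transiently introduced. Following 24 h treatment, RNA was processed to labelled, digested cDNA fragments read by capillary electrophoresis; fitting was bidirectional versus DMSO.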

outcome, inactive:
CNC(=C[N+](=O)[O-])NCCSCc1csc(CN(C)C)n1
O=C1CCCCCCCCCCCCCC1
CCCCCCC(O)CCCCCCCCCCC(=O)OC (stereo unspecified)
COC(=O)c1ccccc1
O=C(O)/C=C/C(=O)O
O=S(=O)(O)c1cccc2ccccc12
C/C=C(\C)C(=O)OCC/C=C\CC
C=CCOCC(CC)(CO)COCC=C
CN1CCCC1
CCO[Si](CCCN)(OCC)OCC
CCCCCCC1CCC(=O)O1 (stereo unspecified)
O=[N+]([O-])c1ccccc1C(F)(F)F
CCC(=O)OCc1ccc(OC)cc1
CCc1cc(C(N)=S)ccn1
CCC(C)=NO
COc1cccc(OC)c1C(=O)O
CCCCCC1CCCC(=O)O1 (stereo unspecified)
COC(=O)[C@]1(C)CCC[C@@]2(C)[C@H]1CC=C1C=C(C(C)C)CC[C@@H]12
Cc1cc2nc3c(=O)[nH]c(=O)nc-3n(C[C@H](O)[C@H](O)[C@H](O)CO)c2cc1C
Cc1cc(-n2nc3ccc(Cl)cc3n2)c(O)c(C(C)(C)C)c1
CCCCCCC1CCCC(=O)O1 (stereo unspecified)
c1ccc(CNc2ncnc3nc[nH]c23)cc1
NC(=O)c1ccc(N)cc1
CC(C)=CCOC(=O)c1ccccc1
CC(C)(C)NC(=O)[C@@H]1CN(Cc2cccnc2)CCN1C[C@@H](O)C[C@@H](Cc1ccccc1)C(=O)N[C@H]1c2ccccc2C[C@H]1O
Oc1cccc2ccccc12
C=CN1CCCCCC1=O
Oc1ccc(Oc2ccccc2)cc1
CC(=O)CCc1ccccc1
CNC[C@H](O)[C@@H](O)[C@H](O)[C@H](O)CO
CN(C)c1ccc(C(c2ccccc2)c2ccc(N(C)C)cc2)cc1
c1ccc2c(c1)Oc1ccccc1S2
CCCCCC[C@@H](O)C/C=C\CCCCCCCC(=O)O

AC50, active:
CC/C=C\CC/C=C/C(OCC)OCC 187 µM
